Screens (PubChem)
Pf growth 48h: Primary qHTS for delayed death inhibitors of the malarial parasite plastid, 48 hour incubation; 310,000 compounds, 5.9% hits; Potency, µM (doses to about 28.7 µM), for the others: at the top dose activity change, negative = inhibition, most hits filed as inhibitors; AID 504832, 2011; P. falciparum luciferase growth in erythrocytes, 48 h; note: potency is the fitted concentration of half-maximal effect; % is set by controls: 0 for no effect and ±100 for the full control effect
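First compound was added to culture medium, then infected red cells at 0.1% parasitemia and 2% hematocrit (final). After incubation at 37 C under 5% CO2, luciferase detection reagent was dispensed and light output recorded.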
Shiga inhibitor: A qHTS for Small Molecule Inhibitors of Shiga Toxin; Vero cells, Shiga toxin protein synthesis inhibition reporter; inhibition, % at 38.7 µM; 290,000 compounds, 9.2% hits; AID 2315, 2010; in the data active = inhibition mostly above about 28%, no sharp cut-off; inactive = mostly below about 43%; note: 0% is about no effect
Pf growth 96h: Primary qHTS for delayed death inhibitors of the malarial parasite plastid, 96 hour incubation | P. falciparum luciferase reporter growth, 96 h | Potency, µM (highest dose often 28.7 µM), inactives show top-dose activity change, negative = inhibition, hits mostly inhibitors | 320,000 compounds, 6.9% hits | AID 504834, 2011; note: potency is the fitted concentration of half-maximal effect; % is set by controls: 0 for no effect and ±100 for the full control effect
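Readout is luminescence from an integrated firefly luciferase in P. falciparum. Red cells, 2% hematocrit and 0.05% parasitemia final, were cultured with compound through two parasite generations (96 hours) at 37 C, 5% CO2.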
Sm TGR block: qHTS Assay for the Inhibitors of Schistosoma Mansoni Peroxiredoxins. AID 485364, 2010. purified TGR, DTNB reduction, TNB absorbance 405 nm. Schistosoma mansoni thioredoxin glutathione reductase (TGR), Q962Y6. 360,000 compounds, 3% hits. Potency, µM (doses to about 114 µM), inactives show top-dose activity change, negative = inhibition, actives largely listed as inhibitors; note: potency is the fitted concentration of half-maximal effect; % is set by controls: 0 for no effect and ±100 for the full control effect; nearly all actives have a fitted effect of over 60% in size
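Kinetic colorimetric format: TGR-catalysed, NADPH-driven DTNB reduction monitored via TNB absorbance. Enzyme dispensed at 20 nM; compound exposure 15 min at room temperature before reaction start.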
Cycloheximide cs: Cycloheximide Counterscreen for Small Molecule Inhibitors of Shiga Toxin. AID 2314, 2010. max response, %. cell reporter, cycloheximide protein synthesis inhibition counterscreen. 300,000 compounds, 12% hits; in the data active = max response mostly above about 13%, no sharp cut-off; inactive = mostly below about 14%; note: read at 38.3 µM for the half of the compounds with a filed dose; 0% is about no effect
NS1 inh: qHTS Assay for Inhibitors of Influenza NS1 Protein Function | Potency, µM (highest dose often 46.1 µM), inactives show at the top dose activity, positive = more growth | 270,000 compounds, 0.4% hits | AID 2326, 2010; calls by dose curve; note: potency is the fitted concentration of half-maximal effect; actives are rising curves; nearly all actives have a fitted effect of over 50% in size
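OD600 was taken as the measure of yeast growth restored by compound in an NS1-expressing S. cerevisiae strain. Cells had been washed out of glucose medium and diluted 1:100 into galactose -URA medium, pH 6.0.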
* marks the source's active call; other numbers are inactive results; ? = inconclusive; nt = not tested or not shown; + = active, no number; ! = not active in a repeat; [ ] = another dose, or the depositor's remark. The list is not random: actives were taken first. Their share in the collection is about 21%. Unless noted, calls come from the whole dose curve; as a rule, active = well fitted curve in the direction sought with a large enough effect; inconclusive = small, poorly fitted or top-dose-only effect, or another doubt; inactive = no such curve, though single readings can be large; an effect the other way counts as inactive or inconclusive.

SMILES | Pf growth 48h | Shiga inhibitor | Pf growth 96h | Sm TGR block | Cycloheximide cs | NS1 inh
O=C(NCCCN1CCCC1=O)Nc1ccc(F)c(Cl)c1 | 32% | 47 | 86% | -28% | 47* | 2%
O=C1NC(=S)N/C1=C/C=C/c1ccccc1 | 10% | 35 | ? | -13% | 43* | nt
COC(=O)CNC(c1ccccc1)c1cc(Br)ccc1NC(=O)c1ccccc1 (stereo unspecified) | nt | nt | nt | 5% | nt | nt
O=c1cc(-c2ccccc2)nc(/C=C/c2ccccc2)[nH]1 | ? | -13 | -53% | -4% | -1 | -3%
C(#Cc1ccc(C#CCN2CCOCC2)cc1)CN1CCOCC1 | 26% | -8 | -1% | -7% | -2 | -1%
CCN(CC)S(=O)(=O)c1ccc(NC(=O)c2ccc(NS(C)(=O)=O)cc2)cc1 | -18% | -6 | nt | 1% | -2 | -7%
N#Cc1cc(-c2ccc(Cl)cc2)cnc1Sc1ccc(F)cc1 | ? | 6 | -3% | -14% | -2 | 28%
Fc1ccc(Nc2nc(N/N=C/c3ccco3)nc(N3CCCCC3)n2)cc1 | ? | 20 | -23% | 4% | 2 | 15%
CN1CCN(c2ccc(Cl)cc2NC(=O)c2nn(-c3ccccc3)c(=O)c3ccccc23)CC1 | -18% | 18 | 15µM* | 2% | -3 | -2%
O=C(N/N=C/c1cc(O)ccc1Br)c1cccnc1 | 13µM* | 2 | 6% | -24% | -3 | -51%
Cn1c2ccccc2c2cc(/C=N/NC(=O)c3ccc(N)cc3)ccc21 | 13µM* | 24 | ? | 0% | 13 | -52%
CCCOc1ccc(N/C=C/C(=O)c2cc(OC)c(OC)c(OC)c2)cc1 | 2% | nt | -51% | -3% | 6 | 8%
C#CCNC(=O)C1=C[C@H](C2CC2)C[C@H](OCCCCO)O1 | -7% | 14 | 10% | 45µM* | -2 | -5%
COc1cccc2c(=O)c3ccccc3oc12 | 123% | 67* | 12% | 8% | 55*! | -2%
CCOC(=O)C1CCCN(C(=O)c2cc3cc(OC)c(OC)cc3[nH]2)C1 (stereo unspecified) | 62% | 5 | 54% | -1% | 6 | -2%
Cc1ccc(C(=O)N2CC(=O)NC(=O)C2)cc1 | 6% | -7 | 0% | -5% | -1 | 14%
CN(CCC#N)C(=O)COC(=O)c1c2c(nc3ccccc13)/C(=C/c1ccco1)CC2 | 12% | 23 | -34% | 10µM* | 38* | ?
Cc1nn(-c2ccccc2)nc1C(=O)Nc1ccc2c(c1)OCCO2 | 36% | 6 | 0% | 9% | -2 | -33%
O=C(Oc1c(Br)cc([N+](=O)[O-])cc1Br)c1cccnc1 | -17% | -13 | 6.6µM* | -35% | 12 | -24%
O=C(/C=C/c1ccc2c(c1)OCO2)Nc1nncs1 | 231% | 45* | 73% | 7% | 30* | -1%
O=C(N/N=C/c1cc2c3c(c1O)CCCN3CCC2)c1ccccc1O | 3.3µM* | 18 | 2.6µM* | ? | 16 | 25%
CC(C)(C)c1ccc(OCC(=O)N2CCCCCC2)c(Br)c1 | -64% | 120* | ? | nt | 43* | -42%
O=C(Nc1nc(-c2ccccn2)cs1)C1COc2ccccc2O1 (stereo unspecified) | 8.3µM* | 11 | 0.37µM* | 18% | 10 | -125%
COc1ccc2[nH]c3c(c2c1)CCN1C(=O)N([C@@H](C)C(=O)NCc2ccccc2OC)C(=O)[C@]31C | 4.1µM* | -5 | 7.4µM* | -21% | -1 | 3%
CC1CCc2c(C(=O)NCc3ccco3)csc2C1 (stereo unspecified) | 103% | 48 | 48% | -9% | 17* | -55%
SMILES | Pf growth 48h | Shiga inhibitor | Pf growth 96h | Sm TGR block | Cycloheximide cs | NS1 inh
O=C(NCc1ccc(Cl)cc1)C1CCN(S(=O)(=O)Cc2ccccc2)CC1 | nt | nt | nt | -16% | nt | nt
Cc1ccc(NC(=O)c2sc3ccccc3c2Cl)cc1 | nt | nt | nt | -3% | nt | nt
COc1cccc(CN(Cc2ccco2)C(c2ccc(F)cc2)c2nnnn2C(C)(C)C)c1 (stereo unspecified) | 1.7µM* | 17 | ? | 50µM* | 9 | -32%
CCOc1ccccc1CNCCNCC(C)O (stereo unspecified) | -23% | -18 | 9.3µM* | 10% | -2 | 5%
COc1ccc(NC(=O)c2cc(=O)c3ccccc3o2)cc1Cl | ? | nt | -14% | 3% | 6 | 3%
CSCc1ccc(C(=O)NCCSc2ccc(Br)cc2)cc1 | 102% | 103* | 134% | 2% | 55* | 10%
Cc1cccc(C)c1OCc1cc(=O)n2ccsc2n1 | nt | nt | nt | -3% | nt | nt
Cc1ccc(-c2noc(CNc3ccccc3)n2)cc1 | 157% | 64* | 78% | -5% | 37* | -14%
Cc1ccc(-n2nc(C)c3nc(CCC(=O)Nc4cccc(C)c4C)c(=O)n(C)c32)cc1 | nt | nt | nt | 4% | nt | nt
CCOC(=O)c1c(CSc2ccccc2)n(C)c2cc(Br)c(O)c(CN(C)C)c12 | 9.3µM* | -4 | ? | -1% | -4 | 3%
CCOc1ccc(N2CC(C(=O)Nc3ccc4c(c3)OCCO4)CC2=O)cc1 (stereo unspecified) | 66% | 62* | 16% | -2% | 50* | -4%
O=C(c1cc2ccccc2oc1=O)N1CCN(c2ccccn2)CC1 | 0% | 2 | nt | 2% | -1 | 0%
Cc1ccc(NCCC(=O)c2ccc(Cl)cc2)cc1C | 43% | 22 | 96% | ? | -1 | 0%
O=C(NCc1ccccc1)c1cccn1-c1nnc(N2CCCCC2)s1 | nt | nt | nt | -5% | nt | nt
C[C@H]1C(=O)N(S(=O)(=O)c2ccc([N+](=O)[O-])cc2)[C@H]1c1ccc(F)cc1 | nt | -7 | nt | nt | -3 | nt
COc1ccc(OC)c2[nH]c(=O)c(CCNC(=O)c3ccc(Br)o3)cc12 | 12µM* | -12 | nt | 0% | -2 | -21%
Nc1nc(N)nc(-c2cc(Cl)ccc2Cl)n1 | -5% | -8 | 8.5µM* | nt | 4 | nt
Cc1csc(NC(=O)c2cc3c(s2)-c2ccccc2OC3)n1 | ? | + | 134% | -9% | 59* | ?
CCn1c(SCC(=O)N/N=C/c2c[nH]c3ccccc23)nnc1-c1ccc(Cl)cc1 | 6% | -11 | -23% | -2% | -2 | -24%
COCCn1c(SCC(=O)Nc2cccc(C)c2)nnc1C(C)C | 15% | 34 | 0.17µM* | -27% | 2 | -6%
CC(=O)C1=C(C)OC(N)=C(C#N)C1c1ccco1 (stereo unspecified) | ? | -26 | ? | 13µM* | -2 | 7%
Cn1[nH]c(C(F)(F)F)c(C=Nc2ccc(Cl)cc2)c1=O | 1% | 21 | 19% | -4% | -3 | nt
